From PubChem BioAssay (NCATS)
Results filed as inconclusive are left out. Some structures have more than one record in an assay (separate samples or runs), and their calls can disagree. Active and inactive are the calls of the source. Unless noted, the call rests on the fitted dose curve; in most records, active means well fitted curve in the direction sought with a large enough effect; inconclusive means small, poorly fitted or top-dose-only effect, or another doubt; inactive means no such curve, though single readings can be large; an effect the other way counts as inactive or inconclusive.

Columns and labels:
[1] = Vero cells viability qHTS for Zika virus inhibitors (AID 1347167); further: on the % scale 0 is the no-effect control and ±100 the full control effect
Summary of the method: (§1)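 To flag cytotoxic protease inhibitors, viability is measured by ATP-dependent luminescence (CellTiter Glo) after cells attached overnight receive compound for 24 to 48 hours in DMEM with 4% FBS.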

[2] = HepG2 cells viability qHTS for Zika virus inhibitors (AID 1347168); further: on the % scale 0 is the no-effect control and ±100 the full control effect
Summary of the method: as §1

[3] = target: Calcium and integrin-binding protein 1 (Homo sapiens) (UniProt Q99828); assay: Primary qHTS for Identification of Calcium Integrin Binding Protein 1 (CIB1) Competitor (AID 1508620);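 further: GST tagged CIB1 binding a fluorescein labelled alphaIIb integrin peptide tracer; top concentration of the series differs between compounds; on the % scale 0 is the no-effect control and ±100 the full control effect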
Summary of the method: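 Fluorescence polarization competition: CIB1-GST (1 uM final) preincubated with compound 15 min at room temperature, then FITC-labeled alphaIIb peptide (100 nM final) added for another 15 min. Polarization read at Ex 480/Em 540.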

[4] = Primary qHTS for small molecule stabilizers of the endoplasmic reticulum resident proteome: Secreted ER Calcium Modulated Protein (SERCaMP) assay (AID 1508630); further: on the % scale 0 is the no-effect control and ±100 the full control effect
Summary of the method: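 The SH-SY5Y reporter protocol was run at 3 concentrations up to 38.3 uM (primary) or 11 concentrations (follow-up): 16 h compound, 100 nM thapsigargin for 4 h, then extracellular luciferase luminescence.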

[5] = qHTS to identify inhibitors of the type 1 interferon - major histocompatibility complex class I in skeletal muscle: primary screen against the NCATS LOPAC collection (AID 1347405)
Summary of the method: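 After 24 h at 37 C with compounds (7-point, 1:4.3 dilutions, 46 uM top final) plus 4 ng/ml IFN-beta, luminescence from lytic HiBiT detection was measured. HLA-B*08:01 in C25cl48 myoblasts carried an endogenous C-terminal HiBiT tag; medium lacked dexamethasone.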

[6] = qHTS to identify inhibitors of the type 1 interferon - major histocompatibility complex class I in skeletal muscle: primary screen against the NCATS Pharmaceutical Collection (AID 1347407)
Summary of the method: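 Luminescence from HiBiT-tagged endogenous HLA-B*08:01 served as the read-out of IFN-beta-induced MHC class I in CRISPR-engineered C25cl48 myoblasts. Cells received 4 ng/ml IFN-beta plus compound (high final 46 uM, […]) for 24 h.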

[7] = qHTS for inhibitors of adenylyl cyclases using a fission yeast platform: a pilot screen against the NCATS LOPAC library (AID 1347410);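 further: plate controls were DMSO vehicle for no effect and DPI positive control for full effect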
Summary of the method: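 Fission yeast qHTS: CHP2027 cells (AC9-GNAS-PDE4D2, fbp1-GFP), 5x10^6 cells/mL working density, EMM + His/Lys/Ura; LOPAC at up to 57 µM final; 18 h dark, 30C; GFP by laser cytometry. DPI positive control, DMSO vehicle.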

[8] = qHTS to identify inhibitors of the type 1 interferon - major histocompatibility complex class I in skeletal muscle: primary screen against the NCATS Mechanism Interrogation Plate v5.0 (MIPE) Libary (AID 1347411);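 further: plate controls were vehicle for no effect and reference inhibitor for full effect; nearly all actives have a fitted effect of over 65% in size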
Summary of the method: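 Luminescence from CRISPR HiBit-tagged endogenous HLA-B in human myoblasts reported MHC class I level after 24 h of IFN-beta (4 ng/ml) plus compound. Compounds ran as 11-point 1:3 series, top 46 uM final.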

[9] = target: Protein phosphatase 1D (Homo sapiens) (UniProt O15297); assay: RapidFire Mass Spectrometry qHTS Assay for Modulators of WT P53-Induced Phosphatase 1 (WIP1) (AID 1347424);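 further: amount of dephosphorylated VEPPL-S-QETFS peptide product formed by WIP1; series mostly up to about 63 µM; plate controls were DMSO wells for no effect and GSK830371 inhibitor control at 10 µM for full effect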
Summary of the method: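 Mass-spectrometric measurement of dephosphorylated peptide after a 5 min room-temperature reaction of 10 nM WIP1 with 2 uM phosphopeptide, following 1 h compound preincubation in 30 mM MgCl2 buffer.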

[10] = target: Protein phosphatase 1D (Homo sapiens) (UniProt O15297); assay: Rhodamine-PBP qHTS Assay for Modulators of WT P53-Induced Phosphatase 1 (WIP1) (AID 1347425); further: % of control where 0% means no effect
Summary of the method: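 5 nM WIP1 + 10 uM Rh-PBP, 50 mM Tris pH 7.5, 30 mM MgCl2, 1 mM TCEP, 0.1 mM EGTA, BSA; cpds pinned, 1 hr RT; + 10 uM phosphopeptide; fluorescence 1-min reads x 11 min; delta = f1 - f0.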

[11] = Validation qHTS assay for inhibitors of Activation Induced Cytidine Deaminase (AID): UDG Counterscreen signal (AID 1347427); further: 0% is about no effect
Summary of the method: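 Fluorescence at 560 nm excitation, 665 nm emission reports UDG signal after 250 mM NaOH (2x) addition and 30 min. Enzymes (AID 1 uM, UDG 2 U/mL, at 4/3x) preincubated 10 min with compound, then 4 h with 4x 250 nM DJC20/DJC23 substrate at room temperature.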

[12] = Primary qHTS for inhibitors of La Crosse Virus (LACV) - induced cell death in SH-SY5Y cells (AID 1508616);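 further: top concentration of the series differs between compounds; 0% = infected DMSO wells and 100% = uninfected DMSO wells; higher means more rescue of cells from virus-induced death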
Summary of the method: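 Rescue of virus-induced death was read as ATPLite luminescence after 6 days at 37C, scaled between DMSO wells with LACV and without virus. Cells were SH-SY5Y, 6000/well, infected at 0.01 MOI after compound addition.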

[13] = A High-Content qHTS Against Drug Library for the Identification of Small Molecules that Inhibit DYT1 Early Onset Primary Dystonia-Associated Cell Pathology (AID 1645839; calls by dose curve; further: potency means the concentration at half of the fitted maximal effect)
Summary of the method: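 Induced EGFP-delE TorsinA cells are imaged after 48 h of compound treatment. Punctate fusion-protein distribution gives the %pathology value, while nuclei counts flag toxicity. Wild-type EGFP-hTOR1A cells define the normal pattern.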

[14] = Tertiary RLuc qRT-PCR qHTS assay for Zika virus inhibitors (AID 1347169); further: nearly all actives have a fitted effect of over 55% in size; further: potency means the concentration at half of the fitted maximal effect
Summary of the method: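 Vero, 1,000 cells/well, o/n 37 C; cpd pinned in DMSO; ZIKV-RLuc Cambodian, MOI 1-2, 48-72 h 37 C; live-cell RLuc substrate, lum read at 1-1.5 h.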

[15] = target: Calcium and integrin-binding protein 1 (Homo sapiens) (UniProt Q99828); assay: Validation qHTS for Identification of Calcium Integrin Binding protein 1 (CIB1) Competitor (AID 1508618); further: on the % scale 0 is the no-effect control and ±100 the full control effect
Summary of the method: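 Displacement of FITC-alphaIIb peptide (100 nM) from CIB1-GST (1 uM) is monitored by polarization in quantitative HTS format; buffer carries 5 mM CaCl2 and 125 mM NaCl at pH 7.4, incubations are at room temperature.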

[16] = target: Single-stranded DNA cytosine deaminase (Homo sapiens) (UniProt Q9GZX7); assay: Validation qHTS assay for inhibitors of Activation Induced Cytidine Deaminase (AID): AID signal (AID 1347429); further: on the % scale 0 is the no-effect control and ±100 the full control effect
Summary of the method: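 Compounds (final up to 114 uM) preincubated with AID plus UDG; 250 nM DJC20/DJC23 substrate mix (4x stock) added, 4 hr at room temperature, then NaOH, 30 min. Read 1 fluorescence at 540 nm excitation, 590 nm emission.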

[17] = Counterscreen qHTS for small molecule stabilizers of the endoplasmic reticulum resident proteome: GLuc-NoTag assay (AID 1508627);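 further: series mostly up to about 76 µM; 0% = thapsigargin alone and -100% = DMSO vehicle control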
Summary of the method: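 Secreted GLuc lacking the SERCaMP modification is measured in SH-SY5Y cells exposed to compound for 19 h and then to thapsigargin (100 nM, 4 h) to deplete ER calcium; hits retested at 11 concentrations, up to 76.6 uM.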

[18] = Cell Viability qHTS for small molecule stabilizers of the endoplasmic reticulum resident proteome (AID 1508629); settings: cell viability counter-screen, 100 nM thapsigargin for final 4 h
[19] = Confirmatory qHTS for small molecule stabilizers of the endoplasmic reticulum resident proteome: Secreted ER Calcium Modulated Protein (SERCaMP) assay (AID 1508628); further: series mostly up to about 76 µM; on the % scale 0 is the no-effect control and ±100 the full control effect; nearly all actives have a fitted effect of over 40% in size
Summary of the method: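 Reporter secretion upon ER calcium depletion (100 nM thapsigargin, 4 h, 37C) is measured as medium luminescence with coelenterazine, after 16 h compound pretreatment of SH-SY5Y-GLuc-SERCaMP cells; primary at three concentrations up to 38.3 uM, follow-up at 11 (up to 76.6 uM).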

Chain of Single-stranded DNA cytosine deaminase (Homo sapiens) (Q9GZX7 whole entry, looked up): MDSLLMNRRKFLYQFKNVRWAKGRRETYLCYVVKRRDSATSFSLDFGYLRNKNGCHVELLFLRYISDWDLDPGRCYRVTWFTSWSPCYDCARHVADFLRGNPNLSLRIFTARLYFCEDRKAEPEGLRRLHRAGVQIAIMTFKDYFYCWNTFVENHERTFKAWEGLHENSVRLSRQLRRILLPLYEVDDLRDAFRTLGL
Chain of Calcium and integrin-binding protein 1 (Homo sapiens) (Q99828 whole entry, looked up): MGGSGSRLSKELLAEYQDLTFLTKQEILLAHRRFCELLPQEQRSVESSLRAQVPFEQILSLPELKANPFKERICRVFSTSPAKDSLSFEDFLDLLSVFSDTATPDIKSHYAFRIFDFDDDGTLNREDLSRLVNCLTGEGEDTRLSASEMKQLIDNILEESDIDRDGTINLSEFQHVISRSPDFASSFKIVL
Chain of Protein phosphatase 1D (Homo sapiens) (O15297 whole entry, looked up): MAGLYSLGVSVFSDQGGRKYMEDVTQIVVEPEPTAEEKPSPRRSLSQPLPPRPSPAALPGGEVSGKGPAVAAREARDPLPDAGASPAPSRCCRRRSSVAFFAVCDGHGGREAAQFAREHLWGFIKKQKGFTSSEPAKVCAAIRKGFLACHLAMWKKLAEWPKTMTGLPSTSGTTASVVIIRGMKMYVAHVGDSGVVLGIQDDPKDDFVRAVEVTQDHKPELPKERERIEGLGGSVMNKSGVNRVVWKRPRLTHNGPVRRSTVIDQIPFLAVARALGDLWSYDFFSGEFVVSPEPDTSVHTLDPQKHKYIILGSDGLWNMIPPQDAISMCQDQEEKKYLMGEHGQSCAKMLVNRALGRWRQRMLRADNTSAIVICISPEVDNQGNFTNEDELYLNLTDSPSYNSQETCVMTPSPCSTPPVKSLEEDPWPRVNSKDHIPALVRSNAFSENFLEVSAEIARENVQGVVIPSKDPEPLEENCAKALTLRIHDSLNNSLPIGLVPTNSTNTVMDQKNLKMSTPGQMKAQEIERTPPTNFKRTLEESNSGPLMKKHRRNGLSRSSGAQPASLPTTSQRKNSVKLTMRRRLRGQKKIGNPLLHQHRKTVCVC

COCC(=O)NCC=Cc1ccc2ncnc(Nc3ccc(Oc4ccc(C)nc4)c(C)c3)c2c1
inactive: outcome [1] | outcome [2] | outcome [3] | Potency [4]

c1ccc([C@H]2CN3CCSC3=N2)cc1
inactive: Potency [5] | outcome [6] | outcome [7] | Potency [8] | Potency [9] | outcome [10] | outcome [11] | outcome [12] | outcome [3] | Potency [13]

O=c1n(CCCN2CCN(c3cccc(Cl)c3)CC2)nc2ccccn12
inactive: outcome [1] | outcome [2] | Potency [5] | outcome [6] | outcome [7] | Potency [9] | outcome [10] | outcome [11] | outcome [12] | outcome [3] | Potency [4] | Potency [13]

COc1cc2c(cc1OC)CN(CCc1ccc(NC(=O)c3cccc4c(=O)c5cccc(OC)c5[nH]c34)cc1)CC2
inactive: Potency [14] | outcome [3]

Cc1[nH]c(=O)c(C#N)cc1-c1ccncc1
inactive: outcome [1] | outcome [2] | Potency [14] | Potency [5] | outcome [6] | outcome [7] | Potency [8] | Potency [9] | outcome [10] | outcome [11] | outcome [12] | outcome [3] | Potency [4] | Potency [13]

CCCc1nn(C)c2c(=O)[nH]c(-c3cc(S(=O)(=O)N4CCN(C)CC4)ccc3OCC)nc12
inactive: Potency [5] | outcome [6] | outcome [7] | Potency [8] | Potency [9] | outcome [10] | outcome [12] | outcome [3] | Potency [4] | Potency [13]

O=C1CCc2cc(OCCCCc3nnnn3C3CCCCC3)ccc2N1
inactive: Potency [5] | outcome [6] | outcome [7] | Potency [8] | Potency [9] | outcome [10] | outcome [11] | outcome [12] | Potency [15] | Potency [4] | Potency [13]

O=c1[nH]cnc2[nH]ncc12
inactive: Potency [5] | outcome [6] | outcome [7] | Potency [8] | Potency [9] | outcome [10] | outcome [11] | outcome [12] | outcome [3] | Potency [4] | Potency [13]

O=C(C1CC1)N1CC[C@@H](Cn2c(-c3ccc(-c4ccc5occc5c4)cc3)nc3cnccc32)C1
inactive: outcome [1] | outcome [2] | Potency [8] | outcome [3]

CC(C)(C)NCC(O)c1ccc(O)c(CO)c1 (stereo not drawn)
inactive: Potency [5] | outcome [6] | outcome [7] | Potency [8] | Potency [9] | outcome [10] | outcome [11] | outcome [12] | outcome [3] | Potency [13]

Cn1cnc([N+](=O)[O-])c1Sc1ncnc2nc[nH]c12
active: Potency [14] 26.9 µM
35.5 µM (active) and inactive: Potency [13]
inactive: outcome [1] | outcome [2] | Potency [5] | outcome [6] | outcome [7] | Potency [8] | Potency [9] | outcome [10] | outcome [11] | outcome [12] | outcome [3]

NC(=O)c1cnccn1
inactive: Potency [5] | outcome [6] | outcome [7] | Potency [8] | Potency [9] | outcome [10] | outcome [11] | outcome [12] | Potency [13]

Oc1ccc(C2CNCCc3c2cc(O)c(O)c3Cl)cc1 (stereo not drawn)
inactive: Potency [5] | outcome [6] | outcome [7] | Potency [8] | Potency [9] | outcome [10] | outcome [11] | Potency [16] | outcome [12] | Potency [15] | outcome [3] | Potency [17] | max response [18] -10.9% | Potency [4] | Potency [13]

CC(C[N+](C)(C)C)OC(N)=O (stereo not drawn)
inactive: Potency [5] | outcome [6] | outcome [7] | Potency [8] | Potency [9] | outcome [10] | outcome [11] | outcome [12] | outcome [3] | Potency [4] | Potency [13]

CC(C)c1onc(-c2c(Cl)cccc2Cl)c1COc1ccc(/C=C/c2cccc(C(=O)O)c2)c(Cl)c1
inactive: outcome [2] | Potency [4]

CC(C)(Sc1ccc(CCN(CCCCC2CCCCC2)C(=O)NC2CCCCC2)cc1)C(=O)O
inactive: outcome [1] | outcome [2] | Potency [5] | outcome [7] | outcome [11] | outcome [12] | outcome [3] | Potency [17] | Potency [4]

CCN(CC)CCCC(C)Nc1ccnc2cc(Cl)ccc12 (stereo not drawn)
inactive: outcome [1] | outcome [2] | Potency [14] | Potency [5] | outcome [6] | Potency [9] | outcome [11] | Potency [16] | outcome [12] | Potency [17] | Potency [19] | max response [18] -9.95% | Potency [13]

NC(N)=NC(=O)c1nc(Cl)c(N)nc1N
inactive: Potency [5] | outcome [6] | outcome [7] | Potency [8] | Potency [9] | outcome [10] | outcome [11] | outcome [12] | outcome [3] | Potency [4] | Potency [13]

CCCC(CCC)C(=O)O
inactive: Potency [5] | outcome [6] | outcome [7] | Potency [8] | Potency [9] | outcome [10] | outcome [11] | Potency [16] | outcome [12] | Potency [13]

CC(=O)Oc1ccccc1C(=O)O
inactive: Potency [5] | outcome [6] | outcome [7] | Potency [8] | Potency [9] | outcome [10] | outcome [11] | outcome [12] | Potency [4] | Potency [13]

NNCCc1ccccc1
inactive: Potency [5] | outcome [6] | outcome [7] | Potency [8] | Potency [9] | outcome [10] | outcome [12] | outcome [3] | Potency [4] | Potency [13]

Cc1cc(SCc2sc(-c3ccc(C(F)(F)F)cc3)nc2C)ccc1OCC(=O)O
active: Potency [14] 14.7 µM
inactive: outcome [1] | outcome [2] | Potency [4]

CCn1cc(C(=O)O)c(=O)c2cc(F)c(N3CCNC(C)C3)c(F)c21 (stereo not drawn)
inactive: outcome [1] | outcome [2] | Potency [14] | Potency [5] | outcome [6] | outcome [7] | Potency [8] | Potency [9] | outcome [10] | outcome [11] | outcome [12] | outcome [3] | Potency [13]
